# Experimental data as given in PubChem BioAssay.
# Tested on: PRMT1 (protein arginine N-methyltransferase 1)
# Test: PRMT1 binders on small-molecule microarrays, primary screen, biochemical, small-molecule microarray, 635 nm fluorescence (AID 1088);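 further: binding of Prmt1 protein to compounds spotted on small-molecule microarray slides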
# Conditions: small-molecule microarray binding, higher = more signal
row,Structure (SMILES),composite z-score
1,COc1ccc(O[C@H]2C=C[C@@H](c3ccccc3)O[C@@H]2CON=CC[C@@H]2C=C[C@H](OC(C)=O)[C@@H](COC(C)=O)O2)cc1,0.15
2,CO[C@H]1COC(=O)CC=C[C@@H](C)[C@H](NS(=O)(=O)c2ccc(C)cc2)COC(=O)CCC[C@@H]1C,1.1
3,CON=CC[C@@H]1C=C[C@H](OC(C)=O)[C@@H](COC(C)=O)O1,0.0622
4,C=COC[C@@H]1CN2[C@@H](CC[C@@H](C)[C@@H]2c2ccc(Br)cc2)C(=O)O1,0.217
5,O=C1[C@H]2[C@H]3[C@H](O)[C@H](O)CC(=NOCc4ccccc4)[C@@H]3CC[C@H]2C(=O)N1Cc1ccc2c(c1)OCO2,0.231
6,COC(=O)NCC=Cc1nc(CCCO)co1,-0.227
7,CO[C@H]1COC(=O)CC=C[C@H](C)[C@@H](OC)COC(=O)[C@@H](C)COC(=O)CC=C[C@@H]1C,1.48
8,COC(=O)[C@@H]1CC[C@H](C)[C@@H](c2ccc(C)cc2)N1C(=O)c1ccc(C=NOC[C@@H](C)[C@H](OCc2ccccc2)C(C)C)cc1,1.55
9,COC(=O)CC=C[C@@H](C)[C@@H](C=NO[C@@H]1O[C@H](COC(C)=O)[C@@H](OC(C)=O)[C@H](OC(C)=O)[C@H]1OC(C)=O)NS(=O)(=O)c1ccc(C)cc1,1.41
10,CCOC(=O)[C@H](CC(C)C)NC(=O)CCC1CC(OC(=O)NCc2cccc3ccccc23)CC2(CCCC(COC(=O)NCCOc3ccccc3)O2)O1 (stereo not given in full),1.54
11,COc1cccc([C@H]2Oc3ccc(OC)cc3C(=NO[C@@H](C)c3cn([C@H](CO)Cc4ccccc4)nn3)[C@@H]2O)c1,0.0733
12,COC(=O)CC=C[C@@H](C)[C@@H](C=NOC[C@H]1O[C@H](c2ccccc2)C=C[C@@H]1Oc1ccc(OC)cc1)NS(=O)(=O)c1ccc(C)cc1,-1.27
13,C=CC1=C[C@H](O)[C@@H]2O[C@@H]2C12OCCCO2,-0.12
14,COC(=O)CC=C[C@@H](C)[C@H](OCc1cccc(-c2ccccc2)c1)C1CCCCC1,-0.526
15,CC(C)CON=C1C[C@@H](O)[C@@H](O)[C@@H]2[C@@H]3C(=O)N(Cc4ccc5c(c4)OCO5)C(=O)[C@@H]3CC[C@H]12,1.31
16,COc1ccc(O[C@H]2C=C[C@@H](c3ccccc3)O[C@@H]2CON=C(C)C)cc1,-0.818
17,COC(=O)CC=C[C@@H](C)[C@@H](C=NOC(C)CN1CCCc2nc(C)c(C)cc21)OC (stereo not given in full),0.356
18,CC(C)(C)N1C(=O)[C@H]2[C@H]3[C@H](O)[C@H](O)CC(=NO[C@@H]4O[C@H](CO)[C@@H](O)[C@H](O)[C@H]4O)[C@H]3CC[C@H]2C1=O,0.693
19,C#CCCCON=C1C[C@@H](O)[C@@H](O)[C@@H]2[C@@H]3C(=O)N(C(C)(C)C)C(=O)[C@@H]3CC[C@H]12,-0.872
20,CCOC(=O)NN=C1C[C@@H](O)[C@@H](O)[C@@H]2[C@@H]3C(=O)N([C@@H](C)c4ccccc4)C(=O)[C@@H]3CC[C@H]12,0.215
21,COC(=O)[C@@H]1CC[C@H](C)[C@@H](c2ccc(C)cc2)N1C(=O)c1ccc(C=NO[C@H](C)c2cn([C@H](CO)Cc3ccccc3)nn2)cc1,1.04
22,CCOC(=O)CCN1C(=O)[C@H]2[C@H]3[C@H](O)[C@H](O)CC(=NNC(=O)OCc4ccccc4)[C@@H]3CC[C@H]2C1=O,1.05
23,CC(C)=CCCC(C)=CCON=C1C[C@@H](O)[C@@H](O)[C@@H]2[C@@H]3C(=O)N(c4ccc(F)cc4F)C(=O)[C@@H]3CC[C@@H]12,1.11
24,CCc1cc2c(nc1CC)CCN(CCC(C)=NO[C@H](C)c1cn([C@H](CO)Cc3ccccc3)nn1)C2,1.05
25,COC(=O)[C@H](C)NC(=O)CCC1CC(OC(=O)NCCc2ccc(F)cc2)CC2(CCCC(COC(=O)NCCC(C)C)O2)O1 (stereo not given in full),0.173
26,CCN1C(=O)[C@@H]2[C@H]3C(=CC[C@@H]2C1=O)C1(OCCCO1)[C@H]1O[C@H]1[C@H]3O,1.44
27,CCCNC(=O)OC[C@H]1O[C@H](CCON=C(C)CCN2CCc3nc(CC)c(CC)cc3C2)C=C[C@@H]1Oc1ccc(OC)cc1,0.285
28,COc1cccc([C@H]2Oc3ccc(OC)cc3C(=NO[C@H](C)c3cn([C@H](CO)Cc4ccccc4)nn3)[C@@H]2O)c1,0.203
29,Cc1ccc(S(=O)(=O)n2c3ccccc3c3nnc(C(=O)c4ccccc4)nc32)cc1,-0.875
30,CCOC(=O)[C@H](Cc1ccccc1)NC(=O)CCC1CC(OC(=O)NCc2ccc3c(c2)OCO3)CC2(CCCC(COC(=O)NCCc3ccccc3OC)O2)O1 (stereo not given in full),1.49
